Experimental findings from PubChem BioAssay (NCI) are described below.

Experiment [1] in a line: NCI Yeast Anticancer Drug Screen. Data for the rad50 strain (AID 155).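 Also: 0% = growth of vehicle-only cultures of the same strain.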 Particulars: S. cerevisiae rad50 strain growth inhibition, stronger effect = higher value. The gist of the method: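 Cells are treated with compound, grown, and their growth is then scored against vehicle-only cultures of the same repair-deficient yeast strain.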
Experiment [2] is described as follows: NCI Yeast Anticancer Drug Screen. Data for the mec2-1 strain (AID 157). The settings on record: S. cerevisiae mec2-1 strain, stronger effect = higher value. The gist of the method:
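mec2-1 yeast strain, carrying an alteration in DNA damage repair or cell cycle control, was exposed to compounds; growth inhibition was measured relative to vehicle-treated controls.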

Experiment [3] is described as follows: NCI Yeast Anticancer Drug Screen. Data for the sgs1 mgt1 strain (AID 161).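 Also: 0% = growth of cultures given vehicle only.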 Particulars: S. cerevisiae sgs1 mgt1 strain, stronger effect = higher value. The gist of the method:
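Percent growth inhibition was derived by comparing compound-exposed mutant yeast with vehicle-exposed cultures. The strain carries alterations in DNA damage repair.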

The nature of experiment [4]: NCI Yeast Anticancer Drug Screen. Data for the cln2 rad14 strain (AID 165).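 Also: 0% = growth equal to vehicle treated cultures.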 The settings on record: S. cerevisiae cln2 rad14 strain, stronger effect = higher value. The gist of the method: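 Yeast carrying cln2 and rad14 alterations (cell cycle control and DNA damage repair) were exposed to compounds. Growth inhibition was measured against vehicle-treated controls.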
Experiment [5] can be described thus: NCI Yeast Anticancer Drug Screen. Data for the bub3 strain (AID 167). Particulars: S. cerevisiae bub3 mutant strain, stronger effect = higher value. The gist of the method: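 Part of a panel of yeast mutants defective in DNA damage repair or cell cycle regulation. Each strain is grown with compound, and inhibition is calculated relative to solvent-treated cultures.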
Experiment [6] is described as follows: NCI Yeast Anticancer Drug Screen. Data for the mlh1 rad18 strain (AID 175). The settings on record: S. cerevisiae mlh1 rad18 strain growth inhibition, stronger effect = higher value. The procedure, abridged: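 Growth inhibition of the yeast strain was measured after compound exposure and expressed relative to vehicle-treated controls. The strain carries defined defects in DNA damage repair.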

[7] abbreviates: at 5.0 µM (retest, dose inferred, filed as 0.5).
Where [8] appears, read: at 50.0 µM (retest, dose inferred, filed as 5.0).

The panel holds about 79,000 compounds, 15% with a hit somewhere; the sample as a whole holds those more often. Values without a mark were called inactive. Active and inactive are the calls of the source. Rule as the data show it: active = growth inhibition above about 70%; inactive = the rest.

As for `O=C1C2C3CCC(O3)C2C(=O)N1c1cccc2ccccc12` (stereo not given), the growth inhibition in experiment [1] (setting [7]) was -1%; in experiment [1] (setting [8]) it was -27%; in experiment [1] (at 50.0 µM), -1.2%; in experiment [2] (setting [7]) it was -5%; in experiment [2] (setting [8]), -5%; in experiment [2] (at 50.0 µM), 8.15%. In addition, the growth inhibition in experiment [3] (setting [7]) was -3%; in experiment [3] (setting [8]), 1%; in experiment [3] (at 50.0 µM), 49%; in experiment [4] (setting [7]), 0%; in experiment [4] (setting [8]), 1%; in experiment [4] (at 50.0 µM), -7.35%. The growth inhibition was 0% in experiment [5] (setting [7]); 7% in experiment [5] (setting [8]); -10.4% in experiment [5] (at 50.0 µM); 0% in experiment [6] (setting [7]); 5% in experiment [6] (setting [8]); 8.3% in experiment [6] (at 50.0 µM).

Turning to `CC(=O)OC1=CC(n2cc(F)c(=O)[nH]c2=O)OC(C)C1=O` (stereo not given), the growth inhibition in experiment [1] (setting [7]) was 23%; in experiment [1] (setting [8]) it was 58%; in experiment [1] (at 50.0 µM), 69.7%; in experiment [2] (setting [7]), 13%; in experiment [2] (setting [8]) it was 85% (active); in experiment [2] (at 50.0 µM), 88.4% (active). Moreover, the growth inhibition in experiment [3] (setting [7]) was 24%; in experiment [3] (setting [8]), 64%; in experiment [3] (at 50.0 µM) it was 86.5% (active); in experiment [4] (setting [7]) it was 19%; in experiment [4] (setting [8]), 4%; in experiment [4] (at 50.0 µM), 37.5%. The growth inhibition in experiment [5] (setting [7]) is 15%; in experiment [5] (setting [8]) it was -13%; in experiment [5] (at 50.0 µM), 62.1%; in experiment [6] (setting [7]), 20%; in experiment [6] (setting [8]), 57%; in experiment [6] (at 50.0 µM) it was 51.7%.

With `O=[N+]([O-])c1ccc(CSSCc2ccc([N+](=O)[O-])cc2)cc1`, the growth inhibition is 5% in experiment [1] (setting [7]); 18% in experiment [1] (setting [8]); 18.5% in experiment [1] (at 50.0 µM); 9% in experiment [2] (setting [7]); 39% in experiment [2] (setting [8]); 16.7% in experiment [2] (at 50.0 µM). Moreover, the growth inhibition was 21% in experiment [3] (setting [7]); 49% in experiment [3] (setting [8]); 41.5% in experiment [3] (at 50.0 µM); -3% in experiment [4] (setting [7]); 36% in experiment [4] (setting [8]); -18.2% in experiment [4] (at 50.0 µM). Moreover, the growth inhibition was 26% in experiment [5] (setting [7]); 66% in experiment [5] (setting [8]); 72.5% (active) in experiment [5] (at 50.0 µM); 10% in experiment [6] (setting [7]); 49% in experiment [6] (setting [8]); 28% in experiment [6] (at 50.0 µM).

Regarding `Cc1c2ncccc2cc2oc3ccccc3c(=O)c12`, the growth inhibition in experiment [1] (setting [7]) is 67%; in experiment [1] (setting [8]), 9%; in experiment [1] (at 50.0 µM) it was 62.7%; in experiment [2] (setting [7]), 24%; in experiment [2] (setting [8]), 78% (active); in experiment [2] (at 50.0 µM), 14.8%. For the same compound, the growth inhibition is 37% in experiment [3] (setting [7]); 6% in experiment [3] (setting [8]); 24.4% in experiment [3] (at 50.0 µM); 16% in experiment [4] (setting [7]); 37% in experiment [4] (setting [8]); 13.8% in experiment [4] (at 50.0 µM). The growth inhibition in experiment [5] (setting [7]) is 15%; in experiment [5] (setting [8]) it was 75% (active); in experiment [5] (at 50.0 µM), 19.9%; in experiment [6] (setting [7]) it was 23%; in experiment [6] (setting [8]) it was 10%; in experiment [6] (at 50.0 µM) it was 68.7%.

For `O=C1CCCC1CN1CCOCC1` (stereo not given), the growth inhibition in experiment [1] (setting [7]) is 5%; in experiment [1] (setting [8]), 97% (active); in experiment [1] (at 50.0 µM) it was 75% (active); in experiment [2] (setting [7]), -21%; in experiment [2] (setting [8]) it was 97% (active); in experiment [2] (at 50.0 µM), 75.7% (active). In addition, the growth inhibition in experiment [3] (setting [7]) was -32%; in experiment [3] (setting [8]), 75% (active); in experiment [3] (at 50.0 µM) it was 82% (active); in experiment [4] (setting [7]), 6%; in experiment [4] (setting [8]), 66%; in experiment [4] (at 50.0 µM) it was 64.4%. The growth inhibition in experiment [5] (setting [7]) was -20%; in experiment [5] (setting [8]), 96% (active); in experiment [5] (at 50.0 µM), 84.5% (active); in experiment [6] (setting [7]), -6%; in experiment [6] (setting [8]), 99% (active); in experiment [6] (at 50.0 µM), 83.5% (active).

As to `C=C(Br)CN(CC(=C)Br)C(C)=O`, the growth inhibition in experiment [1] (setting [7]) was 17%; in experiment [1] (setting [8]) it was 21%; in experiment [1] (at 50.0 µM), -11.7%; in experiment [2] (setting [7]), 17%; in experiment [2] (setting [8]), 14%; in experiment [2] (at 50.0 µM) it was -11.1%. Further, the growth inhibition was 25% in experiment [3] (setting [7]); 16% in experiment [3] (setting [8]); -2.5% in experiment [3] (at 50.0 µM); 15% in experiment [4] (setting [7]); 24% in experiment [4] (setting [8]); -45.4% in experiment [4] (at 50.0 µM). Further, the growth inhibition in experiment [5] (setting [7]) was 14%; in experiment [5] (setting [8]), 10%; in experiment [5] (at 50.0 µM), -1.4%; in experiment [6] (setting [7]), 22%; in experiment [6] (setting [8]), 21%; in experiment [6] (at 50.0 µM) it was -53.9%.

For `CCOC(=O)c1nc(SC)sc1NC(=O)c1ccccc1Cl`, the growth inhibition in experiment [1] (setting [7]) was 1%; in experiment [1] (setting [8]), 1%; in experiment [1] (at 50.0 µM), 19.4%; in experiment [2] (setting [7]) it was -5%; in experiment [2] (setting [8]), -5%; in experiment [2] (at 50.0 µM) it was -15.6%. Besides, the growth inhibition is 4% in experiment [3] (setting [7]); 4% in experiment [3] (setting [8]); 77.8% (active) in experiment [3] (at 50.0 µM); -13% in experiment [4] (setting [7]); -13% in experiment [4] (setting [8]); 27.8% in experiment [4] (at 50.0 µM). Also, the growth inhibition in experiment [5] (setting [7]) was -14%; in experiment [5] (setting [8]) it was -14%; in experiment [5] (at 50.0 µM), 30.4%; in experiment [6] (setting [7]), -5%; in experiment [6] (setting [8]), -5%; in experiment [6] (at 50.0 µM), -8.2%.

Turning to `Cc1ccc(NC(=O)CC2SC(N)=NC2=O)cc1C` (stereo not given), the growth inhibition is -1% in experiment [1] (setting [7]); -1% in experiment [1] (setting [8]); 87.5% (active) in experiment [1] (at 50.0 µM); 3% in experiment [2] (setting [7]); 8% in experiment [2] (setting [8]); 89.3% (active) in experiment [2] (at 50.0 µM). Further, the growth inhibition in experiment [3] (setting [7]) is -2%; in experiment [3] (setting [8]) it was 5%; in experiment [3] (at 50.0 µM), 91.2% (active); in experiment [4] (setting [7]) it was 8%; in experiment [4] (setting [8]) it was 4%; in experiment [4] (at 50.0 µM), 80.2% (active). Further, the growth inhibition in experiment [5] (setting [7]) was 0%; in experiment [5] (setting [8]) it was -4%; in experiment [5] (at 50.0 µM), 89.1% (active); in experiment [6] (setting [7]), -1%; in experiment [6] (setting [8]), 6%; in experiment [6] (at 50.0 µM), 90.3% (active).

As to `O=C1C(Cl)=C(N2C(=O)CCCC2=O)C(=O)c2ccccc21`, the growth inhibition is 100% (active) in experiment [1] (setting [7]); 99% (active) in experiment [1] (setting [8]); 89.2% (active) in experiment [1] (at 50.0 µM); 100% (active) in experiment [2] (setting [7]); 99% (active) in experiment [2] (setting [8]); 90.2% (active) in experiment [2] (at 50.0 µM). The growth inhibition in experiment [3] (setting [7]) is 100% (active); in experiment [3] (setting [8]), 99% (active); in experiment [3] (at 50.0 µM) it was 91.5% (active); in experiment [4] (setting [7]), 99% (active); in experiment [4] (setting [8]) it was 99% (active); in experiment [4] (at 50.0 µM) it was 89.8% (active). Further, the growth inhibition in experiment [5] (setting [7]) is 100% (active); in experiment [5] (setting [8]), 99% (active); in experiment [5] (at 50.0 µM) it was 89.1% (active); in experiment [6] (setting [7]), 99% (active); in experiment [6] (setting [8]), 99% (active); in experiment [6] (at 50.0 µM), 88.3% (active).

Turning to `CCc1nc2ccc(N=NN(C)C)cc2[nH]1`, the growth inhibition in experiment [1] (setting [7]) was 21%; in experiment [1] (setting [8]) it was 73% (active); in experiment [1] (at 50.0 µM), 84.5% (active); in experiment [2] (setting [7]), 19%; in experiment [2] (setting [8]) it was 80% (active); in experiment [2] (at 50.0 µM), 92% (active). The growth inhibition is 18% in experiment [3] (setting [7]); 96% (active) in experiment [3] (setting [8]); 74.2% (active) in experiment [3] (at 50.0 µM); 22% in experiment [4] (setting [7]); 87% (active) in experiment [4] (setting [8]); 88.1% (active) in experiment [4] (at 50.0 µM). Besides, the growth inhibition was 18% in experiment [5] (setting [7]); 97% (active) in experiment [5] (setting [8]); 88.5% (active) in experiment [5] (at 50.0 µM); 24% in experiment [6] (setting [7]); 91% (active) in experiment [6] (setting [8]); 91.3% (active) in experiment [6] (at 50.0 µM).
